High-throughput results deposited in PubChem by National Center for Advancing Translational Sciences (NCATS).
Most compounds without a hit are left out; they make up all but 7.8% or so of the library.
LASV entry inh – qHTS for Inhibitors of binding or entry into cells for Lassa Virus; Lassa virus pseudotype entry inhibition, cell reporter; Potency, µM (series often up to 37.9 µM), inactives show at the top dose activity change, negative = inhibition, usual class: inhibitors; 300,000 tested, 1.2% active; calls by dose curve; tested in HEK293 cells; also: potency is read from the fitted curve at half-maximal effect; nearly all actives have a fitted effect of over 50% in size
HCMV antiviral – qHTS Assay for inhibitors of the human cytomegalovirus (HCMV); HFF cells, HCMV-luciferase reporter, 72 h; active compounds read low; AID 1259415, 2018; activity change, negative = inhibition, % at 57.5 µM; 410,000 tested, 4.5% active; in the data active = activity change below about -60%; inconclusive = no clear call, values can overlap the other calls; inactive = above about -39%
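Inhibition of viral replication was scored as loss of reporter luminescence in HFFs infected with HCMV-luciferase (MOI 1 PFU/cell) for 72 h; compounds tested at 2 doses, normalized to buffer and Salinomycin controls.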
Vaccinia mCherry – qHTS for Stage-Specific Inhibitors of Vaccinia Orthopoxvirus: mCherry Reporter Primary qHTS; Potency, µM (series often up to 36.5 µM), for the others: top-dose activity change, negative = inhibition, usual class: inhibitors; 310,000 tested, 0.63% active; Vaccinia virus mCherry reporter infection, fluorescence; calls by dose curve; tested in A549 cells; also: potency is read from the fitted curve at half-maximal effect; nearly all actives have a fitted effect of over 35% in size
Vaccinia Venus – qHTS for Stage-Specific Inhibitors of Vaccinia Orthopoxvirus: Venus Reporter Primary qHTS. 330,000 tested, 0.46% active. Vaccinia virus Venus reporter expression, fluorescence. Potency, µM (highest dose often 36.5 µM), for the others: at the highest dose activity change, negative = inhibition, hits mostly inhibitors; calls by dose curve; tested in A549 cells; also: potency is read from the fitted curve at half-maximal effect; nearly all actives have a fitted effect of over 30% in size
HCV inh – qHTS Assay for Inhibitors of Hepatitis C Virus (HCV); Huh7.5.1 HCVcc-Cre infection, luciferase reporter, 44 h; Potency, µM (highest dose often 41.8 µM), for inactives: top-dose activity change, negative = inhibition, usual class: inhibitors; 340,000 tested, 3.4% active; active = well fitted inhibition curve with a large enough effect; inconclusive = small, poorly fitted or top-dose-only effect, or another doubt; inactive = no such curve, though single readings can be large or run the other way; also: potency is read from the fitted curve at half-maximal effect
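HCVcc-Cre virus at an moi near 0.5 was added right after compound to cells cultured 4 h from seeding (1,000 cells/well). Luciferase activity was determined 44 h later, 15 min after substrate addition at RT.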
MARV entry inh – qHTS for inhibitors of binding or entry into cells for Marburg Virus. Marburg virus pseudotyped entry inhibition, cell reporter. Potency, µM (top dose mostly 37.8 µM), without a hit: at the highest dose activity change, negative = inhibition, hits mostly inhibitors. 300,000 tested, 1.8% active; calls by dose curve; tested in HEK293 cells; also: potency is read from the fitted curve at half-maximal effect
Active calls of the source: *; i = inactive; u = inconclusive; x = no result shown; [ ] = dose if it differs, or a comment. % is scaled to controls: 0 for no effect and ±100 for the full control effect.

SMILES	LASV entry inh	HCMV antiviral	Vaccinia mCherry	Vaccinia Venus	HCV inh	MARV entry inh
CCN(CC)S(=O)(=O)c1cccc(C(=O)N/N=C/c2ccc(O)c(O)c2O)c1	6%	34	i	-7%	7%	1%
Cc1ccc(S(=O)c2ccc([N+](=O)[O-])c3nonc23)cc1 (centres undefined)	x	-95*	u	49%	x	x
Cc1ccc(NC(=O)CSc2nccn2C2CCCC2)cc1Cl	13%[46.1 µM]	17	-18%	-9%	x	x
Cc1ccccc1NC(=O)C1CCN(c2cc(-c3ccccc3)nc3ncnn23)CC1	u	u	x	u	32%	u
Cc1ccc2c(c1)C(=O)C(=O)N2CC1COc2ccccc2O1 (centres undefined)	-22%[46.1 µM]	-67*	-14%	-16%	-17%	u
CC[n+]1c(/C=C/N(C)c2ccccc2)oc2ccc(F)cc21	u	-85*	-26%	-17%	u	u
CC1=C(C(=O)Nc2cccc(C(F)(F)F)c2)C(c2ccccn2)n2ncnc2N1 (centres undefined)	11%[46.1 µM]	19	4%	4%	x	x
CN(C)/N=C/c1c(O)ccc2ccccc12	5%	-11	x	-13%	10µM*	15%
COC1=CC(=O)c2c(ccc3ncnc(N)c23)C1=O	u	-99*	u	u	u	u
COc1cccc(NC(=O)c2ccc3c(=O)n4nc(Nc5ccccc5OC)sc4nc3c2)c1	u	-35	u	u	x	x
CC(=O)N1CCc2cc(S(=O)(=O)NCCC(=O)N3CCN(Cc4ccccc4)CC3)ccc21	u	-66*	x	x	u	3%
O=C1N[C@@H](Cc2ccccc2)COC(=O)[C@@H](Cc2ccc(F)cc2)CC/C=C/C[C@H]1CC(=O)N(CCO)Cc1ccccc1	x	-1	u	11µM*	u	x
CCOC(=O)/C=c1\s/c(=C\c2c(OCC)ccc3ccccc23)c(=O)n1CC(=O)NCC1CCCO1 (centres undefined)	u	26	-19%	u	3.5µM*	u
CCCn1nc(NC(=O)CC(C)C)c2cc3cccc(C)c3nc21	3%	20	-8%	-10%	-6%	-1%[46.1 µM]
COc1cccc(NC(=O)C(=O)NCCC2CCCCN2S(=O)(=O)c2ccccc2)c1 (centres undefined)	u	48	-24%	-17%	4µM*	-25%
CCCCN(CCCC)c1ccc(Cn2ccc3ccccc32)cc1	x	x	13%	18%	x	x
CC(=O)Nc1ccc(S(=O)(=O)N2CC3(C)CC2CC(C)(C)C3)cc1 (centres undefined)	u	u	-4%	-7%	0%	u
O=C(c1cccc(F)c1)N(Cc1cc2cc3c(cc2nc1N1CCOCC1)CCC3)CC1CCCO1 (centres undefined)	x	x	i	-4%	x	x
O=C(Nc1ccc(O)cc1)c1cc(S(=O)(=O)N2CCCC2)ccc1Cl	-2%	-97*	-18%	-17%	-25%	u
COc1ccc2nc(N(CCN(C)C)C(=O)/C=C/c3cccs3)sc2c1	x	-70*	x	x	u	x
COc1cccc(CC(=O)Nc2c(C(=O)N3CCN(c4ccccc4)CC3)oc3ccccc23)c1	20%[46.1 µM]	-10	-29%	-25%	x	-10%[46.1 µM]
CCc1ccc(S(=O)(=O)c2nnn(-c3ccc(F)cc3)c2N)cc1	-10%[46.1 µM]	-23	-14%[7.34 µM]	-8%[7.34 µM]	x	u
Nc1ccc(N=Nc2ccccc2)c2ccccc12	-1%[46.1 µM]	35	-1%	-13%	-16%	-8%[46.1 µM]
C[n+]1ccc(/C=C/c2ccc([N+](C)(C)C)cc2)c2ccccc21	x	x	i	458%	x	x
O=C1CN(S(=O)(=O)c2ccccc2)CCN1	-2%	12	-6%	3%	-2%	4%
SMILES	LASV entry inh	HCMV antiviral	Vaccinia mCherry	Vaccinia Venus	HCV inh	MARV entry inh
Cc1ccc2c(/C=C/c3ccc(N(C)C)cc3)c(C)cnc2c1	x	x	-1%	-7%	x	x
O=C(NCCC1CCCCN1S(=O)(=O)c1cccs1)C(=O)Nc1ccccc1F (centres undefined)	24%	-1	-16%	-14%	8.9µM*	u
COc1cc(C=O)cc(OC)c1[N+](=O)[O-]	x	x	-8%	-7%	x	x
O=C(NCCc1ccccc1Cl)c1sc2ncccc2c1-n1cccc1	4%[46.1 µM]	-25	-6%	11%	x	x
Cc1ccc(C(=O)OCC(=O)NC2CCCC2)cc1C	-21%	-78*	-7%	-1%	13%	u
COc1ccc(NC(=O)CSc2nc3ccccc3n2-c2ccccc2)c([N+](=O)[O-])c1	u	-3	x	x	u	12µM*
Clc1ccc(-c2cc3ncc4c(n3n2)-c2ccccc2OC4)cc1	u	25	-11%	-6%	x	1%[46.1 µM]
CCOc1ccc(NC(=O)CSc2ccc3ccccc3n2)cc1	0%[46.1 µM]	-5	-8%	-12%	x	-2%[46.1 µM]
COCc1c(Br)c(C)nc2sc3c(=O)n(-c4cccc(Br)c4)nnc3c12	28%[46.1 µM]	-17	-15%	-14%	x	9%[46.1 µM]
O=C(NCc1ccc2c(c1)OCO2)c1c[nH]c2ccc(S(=O)(=O)N3CCOCC3)cc2c1=O	0.52µM*	29	x	x	0%	-2%
NC(CSC(c1ccccc1)(c1ccccc1)c1ccc2c(c1)OCO2)C(=O)O (centres undefined)	x	-15	-30%	u	x	x
CCNc1ccc(Br)cc(C(=O)/C=C/c2ccc(Cl)cc2Cl)c1=O	u	-103*	x	x	8.9µM*	u
CC(=O)c1cc(-c2ccccc2)n(CCC(=O)NC2CCCCCCC2)c1C	6%	-33	i	u	u	-67%
CC1CCN(CCCNC(=O)c2cn(C)c3ccc(S(=O)(=O)N4CCCC4)cc3c2=O)CC1	26%	-108*	x	x	9%	-13%
Cc1c(C)n(Cc2ccccc2)c2ncnc(N)c12	-4%	-60*	x	x	10µM*	-11%
CCCCNC(=O)c1ccc(NC(=O)CC2SC(N3CCCC3)=NC2=O)cc1 (centres undefined)	x	14	x	x	10%	x
CCCn1nc(NC(=O)COC)c2cc3cccc(C)c3nc21	x	-13	-16%	-23%	11µM*	x
C[C@H]1C[C@H]2[C@@H]3CCC4=CC(=O)C=C[C@]4(C)[C@@]3(F)[C@@H](O)C[C@]2(C)[C@@]1(O)C(=O)CO	x	50	-15%	-13%	-2%	x
O=C1C(C=Nc2ccc(F)cc2)=C(O)c2ccccc21	u	13	-3%	-2%	3%	9%[46.1 µM]
Cc1c2ccncc2cc2c1[nH]c1ccccc12	-29%[46.1 µM]	u	16µM*	10µM*	6.3µM*	u
O=C(CC(c1ccccc1)c1cc(Br)ccc1O)NCC1(c2ccccc2)CCCC1 (centres undefined)	u	-105*	-20%	-23%	x	u
CCOC(=O)/C=c1/s/c(=C\c2c(OC)ccc3ccccc23)c(=O)n1CC(=O)NCC1CCCO1 (centres undefined)	u	-87*	u	-20%	u	u
COc1ccc2c(c1)C(=O)C(=O)N2CC1COc2ccccc2O1 (centres undefined)	x	-82*	x	x	-27%	x
Brc1cc(Br)c2nc3c(cc2c1)CCC3	x	-27	x	x	10µM*	x
CNc1ccc(Br)cc(C(=O)/C=C/c2ccc(OC)cc2)c1=O	-15%	3	i	-6%	34%	-17%
